Measured values published in the supplement of paper PMC6555819.

How the values were obtained:
Experiment in all cases: PBM binding z-score (relative to random genomic background probes); higher = stronger binding; sequences stand for … in GC…GCGATTGACAGCGTAGAATGAAGG
[1] = system: FXR:RXRa (NR concentration 270 nM, RXRa partner concentration 90 nM)
How it was run: (§1)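 Binding z-scores were set against random background probes. The data came from custom Agilent 4×180K protein-binding microarrays carrying double-stranded probes with 34-nt variable regions, incubated 1 h with ligand-free nuclear receptor dimers. Partner-specific antibodies detected binding, and scanned fluorescence was regression-normalized.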

[2] = system: LXRa:RXRa (NR concentration 270 nM, RXRa partner concentration 90 nM)
How it was run: as §1

[3] = system: LXRa homodimer (NR concentration 270 nM)
How it was run: as §1

[4] = system: LXRb:RXRa (NR concentration 270 nM, RXRa partner concentration 90 nM)
How it was run: as §1

[5] = system: LXRb homodimer (NR concentration 270 nM)
How it was run: as §1

[6] = system: PPARa:RXRa (NR concentration 270 nM, RXRa partner concentration 90 nM)
How it was run: as §1

[7] = system: PPARg:RXRa (NR concentration 180 nM, RXRa partner concentration 90 nM)
How it was run: as §1

[8] = system: PPARg:RXRa 270nM:90nM, anti-RXR (NR concentration 270 nM, RXRa partner concentration 90 nM)
How it was run: as §1

[9] = system: PPARg:RXRa 30nM:10nM, anti-RXR (NR concentration 30 nM, RXRa partner concentration 10 nM)
How it was run: as §1

[10] = system: PPARg:RXRa 90nM:30nM, anti-RXR (NR concentration 90 nM, RXRa partner concentration 30 nM)
How it was run: as §1

Row | Sequence | PBM binding z-score [1] | PBM binding z-score [2] | PBM binding z-score [3] | PBM binding z-score [4] | PBM binding z-score [5] | PBM binding z-score [6] | PBM binding z-score [7] | PBM binding z-score [8] | PBM binding z-score [9] | PBM binding z-score [10]
1 | CTCGATAGGTCGTGCTCAGGTGAGTATACCAAAC | 0.909 | 0.843 | -0.342 | 0.951 | -0.454 | 1.82 | 0.11 | 0.394 | -0.186 | -0.0239
2 | TTACCAAGGTGAGCTGAGGTCGTTGGTCCAACTC | 1.55 | 1.34 | -0.436 | 0.439 | -1.02 | 1.67 | -0.467 | 0.63 | -0.5 | 0.00719
3 | TCATATAGGTAAAAGGTGAAAGGCGGTGTGGTAA | 1.86 | 1.88 | 0.349 | 1.9 | 0.306 | 5.25 | 9.05 | 8.31 | 8.92 | 9.94
4 | GCTATTTGTTGAAAGGGCAACCGAATGATTCTCG | 0.484 | 0.768 | 0.386 | 0.834 | 0.261 | 1.37 | 0.764 | 1.88 | 0.957 | 1.46
5 | GCATGTAGATCAAGGTTAAGAAAGACTAAGCTAA | 0.0428 | 0.684 | -0.386 | 0.504 | -0.805 | 1.47 | 1.33 | 2 | 0.418 | 1.55
6 | CGTCGAAGGTCAAGGTCAGTGAAAGAGACTCGAA | 7.03 | 5.5 | 0.585 | 4.59 | 0.681 | 6.39 | 6.6 | 6.24 | 2.48 | 5.24
7 | CCTAGCAGGCCAATCTGGGTCTCTCAAGGCTTGA | -0.268 | -0.409 | -0.738 | -0.885 | -0.982 | 0.318 | -0.774 | -0.468 | -1.1 | -0.61
8 | TCATATAGGTTATACAGGTGAAAGTCGGCATCTA | 1.71 | 2.32 | 0.882 | 1.82 | 0.833 | 2.99 | 2.56 | 3.17 | 3.94 | 3.58
9 | TCTAGTTGGTCACGGAGGTCACTCACGACGGGTA | 2.52 | 2.98 | 1.91 | 2.84 | 0.542 | 3.15 | 2.52 | 3.55 | 3.29 | 3.24
10 | GCAGACAGGTGAAACGCAGATAACTCAGGGTGGC | -0.337 | -0.00809 | -0.429 | -0.285 | -0.813 | 0.654 | 1.04 | -0.0865 | -0.367 | -0.137
11 | CCTACTGGCCCATCAGGTCATTGATATCAACGTT | 1.56 | 1.2 | 1.15 | 1.63 | 0.0775 | 1.62 | 0.503 | 1.07 | 0.112 | 0.701
12 | ATCGATAGGTCGAGGTGAGTATAGAGAAAGGGAA | 0.48 | 0.636 | -0.293 | 0.566 | -0.118 | 2.02 | 0.873 | 0.711 | 0.245 | 0.369
13 | CAAACTAGGTCACAAAGGTCAAAGTCCGTGCGTA | 7.43 | 6.7 | 7.48 | 6.59 | 3 | 6.49 | 10.3 | 8.31 | 7.58 | 8.55
14 | ACTAGCAGGCCAAGTTTGGGTCACTCGAACAAAG | 0.398 | 0.0952 | -0.533 | 0.67 | -0.727 | 1.33 | 0.0973 | 0.504 | -0.62 | 0.14
15 | CCTTACGGGTTAAGGTTATAGCACGGGTGGTACG | 1.55 | 1.38 | -0.0602 | 1.09 | -0.11 | 2.09 | 1.12 | 1.61 | 0.309 | 1.09
16 | CGTCCAAGGTCATAGGAGATCAGTGAAGACAGAT | 6.93 | 5.5 | 1.32 | 3.92 | 0.511 | 5.4 | 4.74 | 4.9 | 2.45 | 3.71
17 | GCTTGTAGATCAAGGTTAACAAAGACTAAGCTAA | 0.151 | 1.17 | -0.222 | 0.96 | -0.488 | 1.91 | 2.04 | 3.12 | 0.936 | 2.61
18 | ATCTCTAGGTAGAAGTTCAGTGAATCCCGAGGAT | 0.0471 | 0.223 | 0.0969 | 0.0752 | 0.257 | 2.6 | 4.33 | 5.62 | 4.14 | 5.52
19 | ATCGAAAGGTCGACTAGGTGAGTATACACCGTTT | 4.12 | 3.17 | 0.302 | 2.94 | 0.797 | 4.24 | 2.56 | 3.24 | 1.06 | 2.34
20 | ACTCGGAGGACAAAGGTCCGAGCTACGCCAGTGA | -0.0908 | 0.0119 | -0.328 | -0.654 | -0.577 | 0.672 | 1.66 | 2.29 | 0.616 | 2.38
21 | CCAGACAGGTGAGAATGTAACTCAGCCTCGATTA | -0.153 | -0.116 | -0.13 | -0.00314 | -0.187 | 0.0169 | 0.376 | -0.212 | -0.0571 | -0.437
22 | AGTCAAAGTTCAGGAAGAGGTAACGTAAAGCACG | 3.92 | 3.76 | 0.911 | 2.07 | 0.602 | 3.54 | 4.98 | 4.92 | 1.98 | 3.88

Row | Sequence | PBM binding z-score [1] | PBM binding z-score [2] | PBM binding z-score [3] | PBM binding z-score [4] | PBM binding z-score [5] | PBM binding z-score [6] | PBM binding z-score [7] | PBM binding z-score [8] | PBM binding z-score [9] | PBM binding z-score [10]
23 | ACTAGTTGGTCAGCTGAGGTCACTCACAATTCGG | 2.19 | 2.57 | 1.98 | 2.87 | 0.671 | 3.26 | 1.04 | 1.68 | 0.169 | 1.19
24 | GCTCGGAGAACAAGGTCAGAGCTTTGTCCGTAGA | 1.25 | 1.41 | -0.275 | 1.11 | -1.02 | 2.37 | 0.176 | 0.774 | -0.425 | 0.29
25 | CCTAGTTGGACAAGGTCACACACGCTATAGGTAC | 3.57 | 3.53 | 1.48 | 3.58 | 0.67 | 4.1 | 2.58 | 2.92 | 0.968 | 2.08
26 | ATACCAAGGTGATCGTGAGGCCGTTGATACTAAC | 0.369 | 0.246 | -0.0793 | 0.0516 | -0.198 | 0.139 | 0.361 | 0.165 | 0.0132 | 0.0891
27 | ACTATTAGTTGACTTAGGGCAACCTATACGACGC | 0.173 | 0.433 | 0.321 | 0.316 | 0.731 | 0.252 | 1.02 | 0.258 | 0.33 | 0.444
28 | CGTCCAAGGACAAGGTCAGTGAAAGAGACTCGAA | 1.56 | 1.45 | -0.433 | 1.46 | -0.506 | 2.39 | 0.883 | 1.23 | -0.0239 | 0.648
29 | TCGAGTAGGTTAGTCGGGGCATCCAGCCAACATA | 0.256 | 0.187 | -0.411 | 0.296 | -1.13 | 0.822 | -0.0152 | 0.685 | 0.993 | 0.766
30 | ACTTACGGGTCAATGAGGTTATAGCACGCGTATA | 5.51 | 4.96 | 0.962 | 4.08 | 1.04 | 5.25 | 4.45 | 4.61 | 2.44 | 3.5
31 | GCAGATAGGTGAAACGCAGGTAACTCAGGGTGGC | -0.146 | 0.0468 | -0.529 | -0.0922 | -1.28 | 1.27 | 0.838 | 0.277 | -0.496 | 0.174
32 | TCTTATAGATCAAGCAGGTTAAGAAAGCCTGAGT | 0.514 | 0.381 | -0.0643 | 0.19 | -0.324 | 0.961 | -0.00693 | 1.62 | 3.48 | 2.75
33 | CCTAGTTTGTCAGGAGGTCACACACCGGATATGA | 3.37 | 3.76 | 3 | 3.64 | 1.48 | 4.17 | 2.45 | 3.15 | 1.26 | 2.39
34 | CCTTGGAGGACAGAAGGTCAGAGCTGTCCGCTTT | 1.46 | 1.83 | 0.306 | 1.23 | -0.609 | 2.23 | 0.715 | 2.34 | 0.178 | 1.81
35 | CCGAGTAGGTTATGGGGCAATCAGGCAACGGTGA | 0.219 | 0.461 | 0.13 | 0.86 | -0.142 | 2.37 | 3.61 | 4.62 | 2.23 | 4.39
36 | ACAGACAGGTGAGGAAGGTAACTCAGGCTATCAT | 0.118 | -0.0457 | -0.223 | 0.105 | -0.143 | 0.173 | 0.575 | -0.276 | 0.0158 | -0.414
37 | CGTCCATGGTCAGCAGGTCAGTGAAAGCGACGTG | 0.175 | -0.104 | -0.348 | -0.0301 | -0.987 | 0.781 | -0.0482 | -0.0239 | -0.823 | -0.464
38 | ATATGTAGGTTAGCTGGGGTCATTCGGACTAGGC | 4.85 | 5.8 | 3.75 | 4.73 | 1.58 | 5.11 | 5.79 | 5.43 | 3 | 4.4
39 | TCTTGTAGATCAATAAAGGTTAAGAAAGTGCGCT | 1.03 | 4.33 | 0.774 | 2.36 | 0.274 | 2.32 | 0.49 | 2.26 | 2.99 | 2.82
40 | CAGCCTAGGTCAGGGCCAGTATAGGAGGAACGTT | 1.63 | 0.984 | 0.0185 | 0.506 | -0.929 | 2.13 | 0.978 | 1.03 | 0.126 | 0.524
41 | CCGCCTGGGGCAAAGGTTACCATACTCAGTACGA | 1.58 | 1.77 | 0.256 | 2.07 | -1.01 | 4.22 | 7.52 | 7.16 | 5.72 | 7.35
42 | TCATATAGGCAATACAGGTGAAAGTCGGCATCTA | 1.06 | 0.731 | 0.422 | 0.906 | -0.3 | 1.3 | 0.823 | 1.91 | 3.62 | 2.85
43 | GCTCGTAGATCAAGGTTAAGAAAGACTAAGCTAA | -0.496 | 0.698 | -0.704 | 0.341 | -1.05 | 1.03 | -0.16 | 0.485 | -0.162 | 0.0383
44 | CCTCGGAGGACAACTGGAGGTCAGAGCTGCCAGA | 1.53 | 3.1 | 5.05 | 1.94 | -0.251 | 1.99 | 0.231 | 0.569 | -0.723 | 0.0567
